Screening results: PubChem, National Center for Advancing Translational Sciences (NCATS)
GLP-1R inv ag: qHTS of GLP-1 Receptor Inverse Agonists (Inhibition Mode); Glucagon-like peptide 1 receptor (Homo sapiens), P43220; HEK293 GLP-1R CRE-luciferase, luminescence, 24 h; GLP-1R form is constitutively active; Potency, µM (highest dose often 38.3 µM), without a hit: at the highest dose activity change, negative = inhibition, most hits filed as inhibitors; 410,000 tested, 1.6% active; AID 624417, 2012; further: on the % scale 0 is the no-effect control and ±100 the full control effect; nearly all actives have a fitted effect of over 55% in size
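Constitutively active GLP-1R drives a cAMP-responsive luciferase in stably transfected HEK293 cells; test compounds are added after overnight (12 h) attachment and left 24 hr, and signal loss in luminescence marks inhibition.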
GLP1R ag: qHTS of GLP-1 Receptor Agonists | AID 624172, 2012 | Glucagon-like peptide 1 receptor (Homo sapiens), P43220 | Potency, µM (top dose mostly 45.6 µM), without a hit: top-dose activation, usual class: activators | 380,000 tested, 0.007% active | HEK293 GLP-1R CRE-luciferase, luminescence, 4-6 h; cells express a hypersensitive GLP-1R form; further: % of control where 0% means no effect
PTHR1 ag: qHTS for PTHR1 Agonists: Primary Screen; HEK293 GP2 PTHR1 cells, GloSensor cAMP luminescence, 1 h; 410,000 tested, 0.075% active; Parathyroid hormone/parathyroid hormone-related peptide receptor (Homo sapiens), Q03431; Potency, µM (series often up to 115 µM), without a hit: top-dose activation, actives largely listed as activators; AID 743266, 2014; further: nearly all actives have a fitted effect of over 55% in size
Target sequence (Q03431 whole entry, looked up): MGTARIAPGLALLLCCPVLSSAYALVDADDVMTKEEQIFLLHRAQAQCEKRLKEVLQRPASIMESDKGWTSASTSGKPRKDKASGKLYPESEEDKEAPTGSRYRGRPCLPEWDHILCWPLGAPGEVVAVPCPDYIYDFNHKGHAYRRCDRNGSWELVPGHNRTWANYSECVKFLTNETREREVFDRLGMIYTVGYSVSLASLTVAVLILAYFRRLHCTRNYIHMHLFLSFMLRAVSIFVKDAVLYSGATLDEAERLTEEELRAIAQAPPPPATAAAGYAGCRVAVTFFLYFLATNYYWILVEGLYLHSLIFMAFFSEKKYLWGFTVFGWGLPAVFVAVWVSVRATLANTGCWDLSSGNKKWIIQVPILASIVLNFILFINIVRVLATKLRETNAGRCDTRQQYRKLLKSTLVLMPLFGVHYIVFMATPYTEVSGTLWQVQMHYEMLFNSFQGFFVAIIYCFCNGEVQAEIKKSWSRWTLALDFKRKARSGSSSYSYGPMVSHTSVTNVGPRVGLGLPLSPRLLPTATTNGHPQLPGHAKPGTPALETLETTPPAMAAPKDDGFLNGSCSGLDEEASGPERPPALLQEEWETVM
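HEK-293-derived GP2 cells expressing PTHR1 and a GloSensor cAMP reporter, 3,000/well, plated overnight, given luciferin plus IBMX (each 0.5 mM as added) for 1 h at 37 °C, then compound for 1 h at 37 °C. Luminescence was read after 15 min at room temperature.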
HEK293 tox: qHTS of GLP-1 Receptor Inverse Agonists: Cytotox Screen. HEK293 cAMP-luciferase reporter cells, luminescence, 24 h. AID 624418, 2012. 410,000 tested, 0.13% active. Potency, µM (series often up to 38.3 µM), for the others: top-dose activity change, negative = inhibition, usual class: inhibitors;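 further: loss of luciferase light is scored as toxicity; on the % scale 0 is the no-effect control and ±100 the full control effect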
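Cells in DMEM/10% Nu serum/1% pen-strep, 1536-well format. Pre-incubated 12 h, dosed with 23 nL compound, incubated a further 24 h. Luciferase detection, 12 min at room temp, luminescence.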
* marks the source's active call; other numbers are inactive results; i = inactive; ? = inconclusive; . = no result shown; [ ] = remark or other dose. In the library only some 1.7% were active in any assay of this set; here they are far more common. The call rests on the fitted dose curve; in most records, active means well fitted curve in the direction sought with a large enough effect; inconclusive means small, poorly fitted or top-dose-only effect, or another doubt; inactive means no such curve, though single readings can be large; an effect the other way counts as inactive or inconclusive. Potency means the concentration at half of the fitted maximal effect.

SMILES | GLP-1R inv ag | GLP1R ag | PTHR1 ag | HEK293 tox
COc1ccccc1C(=O)N(CCC1CCCN1C)c1nc2ccccc2s1 (configuration not stated) | 3.5µM* | -4% | -28% | -17%
C(=N\N1CCN(C2c3ccccc3-c3ccccc32)CC1)/c1cccnc1 | 11µM* | 4% | -5% | -21%
COc1ccc(C)cc1N(C(=O)c1ccccc1)c1nc2ccccc2s1 | ? | -13% | i | -6%
O=C(C1CCN(c2nc(-c3ccccc3)nc3c2CCC3)CC1)N1CCCC1 | ? | 11% | -2% | -9%
Cc1ccc(-c2cnc(NCc3c(F)cccc3Cl)n2C)cc1 | ? | -5% | i | -11%
O=C(Cc1c[nH]c2ccccc12)N1CCN(S(=O)(=O)c2cccc(Cl)c2Cl)CC1 | 10µM* | -3% | -26% | ?
CCOc1ccccc1C1N=C(c2ccc(OC)cc2)CC(c2ccccc2O)N1 (configuration not stated) | 11%[0.307 µM] | -12% | -16% | 0%[0.307 µM]
Cc1ccccc1-n1nnnc1SCC(=O)Nc1ccc(S(=O)(=O)N2CCCC2)cc1 | 11µM* | 3% | -19%[57.5 µM] | -13%
COc1ccc2c(c1)-c1nc(NC(=O)c3cc(OC)c(OC)c(OC)c3)sc1CC2 | 10µM* | . | ? | ?
COc1ccc(C(C)C)cc1S(=O)(=O)N1CCN(c2ccccc2)CC1 | 8.9µM* | -2% | -73% | 0%
CC1(C)CC(=O)C=C(c2cc3ccccc3s2)C1 | 11% | -1% | i | ?
COc1ccc(CNc2oc(COc3cccc(C)c3)nc2C#N)cc1 | ? | . | -94% | 7%
CCOc1ccc(S(=O)(=O)N2CCCCC2)c2ccccc12 | 10µM* | 0% | -9%[57.5 µM] | 1%
O=C(N/N=C/c1ccccn1)c1cc(-c2ccccc2)nc2ccccc12 | ? | -5% | -58% | 5µM*
Cc1ccc(C(=O)Cn2c(=N)n(CCN3CCOCC3)c3ccccc32)cc1 | ? | 5% | -9% | 2.5µM*
COc1ccccc1NC(=O)Nc1nc(CC(=O)Nc2ccc(OC)c(OC)c2)cs1 | 8% | 6% | i | 8%
O=C(Nc1cccc([N+](=O)[O-])c1)C1COc2ccccc2O1 (configuration not stated) | 5% | 14% | -12% | 3%
CCC(CC)NC(=O)CON=C1c2ccccc2-c2ccccc21 | 8.9µM* | 14% | -9% | 5%
ON=C1c2cc(OCCN3CCCCC3)ccc2-c2ccc(OCCN3CCCCC3)cc21 | 13µM* | -22% | i | 3.5µM*
Cc1ccc(CN(C)C(=O)c2ccccc2Sc2ccccc2C#N)cc1 | 10µM* | 6% | -23% | 2%
COc1ccc(CCNC(=O)c2cc(Nc3cc(C)cc(C)c3)nc3ccccc23)cc1OC | 4.5µM* | -9% | -43% | 3%
COC(=O)C(Oc1ccc2c(-c3ccc(OC)cc3)cc(=O)oc2c1)c1ccccc1 (configuration not stated) | -29% | 4% | i | -11%
Cc1onc(-c2ccccc2Cl)c1C(=O)O/N=C(\N)c1ccccc1 | 10µM* | 16% | i | ?
O=C(COc1ccccc1-c1ccccc1)N/N=C/c1ccncc1 | ? | 8% | -45% | -7%
C/C=C\C[C@H](C)[C@H](O)[C@H]1C(=O)N[C@@H](CC)C(=O)N(C)CC(=O)N(C)[C@@H](CC(C)C)C(=O)N[C@@H](C(C)C)C(=O)N(C)[C@@H](CC(C)C)C(=O)N[C@@H](C)C(=O)N[C@@H](C)C(=O)N(C)[C@@H](CC(C)C)C(=O)N(C)[C@@H](CC(C)C)C(=O)N(C)[C@@H](C(C)C)C(=O)N1C | . | -1% | . | .
SMILES | GLP-1R inv ag | GLP1R ag | PTHR1 ag | HEK293 tox
COc1ccc(-c2cc3ccccc3n2CC(O)CNCCO)cc1 (configuration not stated) | 2.8µM* | -6% | -6%[57.5 µM] | -12%
O=C1NC[C@@H](CCCCN2CCN(CCc3ccc(O)cc3)C(=O)C2=O)N(CCC2CCCCC2)C1=O | 20% | 2% | -16% | 2%
CCOC(=O)N1CCc2c(sc(NCc3cccc(F)c3)c2C(=O)Nc2ccc(OC)cc2OC)C1 | -17% | . | i | 0%
Cc1ccc(NC(=O)CN(C)C(=O)c2ccccc2Sc2ccccc2C#N)cc1 | ? | 8% | -14% | -2%
CN(C)c1ccc(N=Nc2ccccc2Br)cc1 | ? | -4% | -86% | ?
NC(=S)N/N=C1\CC(c2ccc3c(c2)OCCO3)Oc2ccc(F)cc21 (configuration not stated) | 3.5µM* | 25% | -11% | ?
Cc1nn(Cc2c(F)c(F)c(F)c(F)c2F)c(C)c1NC(=O)c1ccc(COc2ccccc2Cl)o1 | 10µM* | -3% | -10% | -7%
Oc1ccc2ccccc2c1N=Nc1ccccn1 | ? | ? | i | 2.5µM*
Cc1nn(-c2ccccn2)c2c1C(=O)CC(C)(C)C2N=[N+]=[N-] (configuration not stated) | ? | 1% | 19% | -10%
CCOC(=O)[C@]12CCCC=C1N(CCc1ccc(OC)c(OC)c1)C(=O)[C@H](CC(=O)NCCCCc1ccccc1)C2 | 10µM* | . | 3% | -27%
C/C(=N\NC(=O)C1CC1)c1ccc(Cl)c(Cl)c1 | 1% | 19% | -10%[57.5 µM] | 12%
CCOC(=O)CSc1nnc([C@H](Cc2ccccc2)NC(=O)OC(C)(C)C)o1 | -18% | 5% | i | -7%
COc1cccc(C(=O)Nc2nc3ccccc3[nH]2)c1 | 7.9µM* | -21% | -8%[57.5 µM] | ?
CCOc1cccc(CN2CCCC(N3CCc4ccccc4C3)C2)c1O (configuration not stated) | -22% | 7% | -23% | 1%
COc1cccc(N/C(SCc2ccccc2C)=C(/C#N)C(=O)NCc2cccs2)c1 | 7.1µM* | -5% | i | 15%
CC1=CC(C)(C)Nc2ccc(Cc3ccc4c(c3)C(C)=CC(C)(C)N4)cc21 | 2.8µM* | -1% | -34% | -15%
CCOc1ccc(N(CC)C(=O)CCc2nc(-c3ccccc3F)no2)cc1 | ? | . | -13% | -8%
CCc1ccc(-n2c(N3CCN(c4ccc(F)cc4)CC3)nc3ccccc3c2=O)cc1 | 11µM* | . | i | 1%
C(=N\Nc1ccc2ccccc2n1)/c1ccc2c(c1)OCCO2 | -75% | -3% | -25% | -8%
O=C(Oc1cccc2cccnc12)c1cccc(-n2cnnn2)c1 | 0% | -3% | i | -5%
